# Test results reported in publication PMC7862700, “An all-to-all approach to the identification of sequence-specific readers for epigenetic DNA modifications on cytosine”.
# Biological target: SPI1 (Homo sapiens, UniProt P17947 1-270)
# Assay: DAPPL (digital affinity profiling via proximity ligation, sequencing); 10 mM Tris-HCl pH 7.5, 50 mM NaCl, 1 mM DTT, 4% glycerol, room temperature, 30 min; GST-TFs on glutathione beads, 16-mer random dsDNA library, 0.1% formaldehyde crosslink after washing; high values mean tight binding
# Conditions: protein: recombinant; tags: N-terminal GST; dsDNA, one strand shown
# Summary of the method: (§1)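 Binding signal is each hexamer's read frequency for a factor divided by its frequency in the tag-only sample. The factors were GST-fused human transcription factors from yeast, captured on glutathione beads, DNA-barcoded and pooled with that sample. Pools were incubated with 200 nmole of a random double-stranded 16-mer DNA library in Tris/NaCl/DTT/glycerol buffer at room temperature for 30 min, then washed, crosslinked with 0.1% formaldehyde, proximity-ligated with BsaI/T4 ligase (1 h, 37 °C), PCR-amplified and sequenced on an Illumina NextSeq500.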
row,Sequence,binding signal
1,GTCTCG,"1.33 fold enrichment (6-mer frequency, TF over GST control)"
2,CGTATA,"1.13 fold enrichment (6-mer frequency, TF over GST control)"
3,GAATGT,"1.07 fold enrichment (6-mer frequency, TF over GST control)"
4,TCAAAC,"1.16 fold enrichment (6-mer frequency, TF over GST control)"
5,TTACGG,"1.37 fold enrichment (6-mer frequency, TF over GST control)"
6,CTCACG,"1.22 fold enrichment (6-mer frequency, TF over GST control)"
7,TCCTAT,"1.44 fold enrichment (6-mer frequency, TF over GST control)"
8,ATGCTC,"1.41 fold enrichment (6-mer frequency, TF over GST control)"
9,TCCGAA,"1.25 fold enrichment (6-mer frequency, TF over GST control)"
10,ATTTGA,"1.17 fold enrichment (6-mer frequency, TF over GST control)"
11,CTGCAT,"1.42 fold enrichment (6-mer frequency, TF over GST control)"
12,ACGTAT,"1.14 fold enrichment (6-mer frequency, TF over GST control)"
13,GGCTCT,"1.18 fold enrichment (6-mer frequency, TF over GST control)"
14,GCCTAA,"1.11 fold enrichment (6-mer frequency, TF over GST control)"
15,CGATTG,"1.22 fold enrichment (6-mer frequency, TF over GST control)"
16,TTACAT,"1.3 fold enrichment (6-mer frequency, TF over GST control)"
17,TAAATT,"1.22 fold enrichment (6-mer frequency, TF over GST control)"
18,CCCTCG,"1.23 fold enrichment (6-mer frequency, TF over GST control)"
19,TGCGCT,"1.11 fold enrichment (6-mer frequency, TF over GST control)"
20,CAAAAT,"1.28 fold enrichment (6-mer frequency, TF over GST control)"

row,Sequence,binding signal
1,TTAGCT,"1.2 fold enrichment (6-mer frequency, TF over GST control)"
2,TAACCT,"1.29 fold enrichment (6-mer frequency, TF over GST control)"
3,AACATA,"1.21 fold enrichment (6-mer frequency, TF over GST control)"
4,TACCTA,"1.28 fold enrichment (6-mer frequency, TF over GST control)"
5,ACTCAA,"1.24 fold enrichment (6-mer frequency, TF over GST control)"
6,AAAAAT,"1.29 fold enrichment (6-mer frequency, TF over GST control)"
7,CCAATT,"1.23 fold enrichment (6-mer frequency, TF over GST control)"
8,CCGATT,"1.31 fold enrichment (6-mer frequency, TF over GST control)"
9,ACCTCT,"1.29 fold enrichment (6-mer frequency, TF over GST control)"
10,AGCTCT,"1.04 fold enrichment (6-mer frequency, TF over GST control)"
11,TGTATG,"1.18 fold enrichment (6-mer frequency, TF over GST control)"
12,CAATCC,"1.12 fold enrichment (6-mer frequency, TF over GST control)"
13,AAGTAC,"1.62 fold enrichment (6-mer frequency, TF over GST control)"
14,TCAACC,"1.16 fold enrichment (6-mer frequency, TF over GST control)"
15,GATGAC,"1.58 fold enrichment (6-mer frequency, TF over GST control)"
16,ATTCGT,"1.11 fold enrichment (6-mer frequency, TF over GST control)"
17,ATGGCC,"1.37 fold enrichment (6-mer frequency, TF over GST control)"
18,GAAAAT,"1.14 fold enrichment (6-mer frequency, TF over GST control)"
19,TTACAC,"1.13 fold enrichment (6-mer frequency, TF over GST control)"

# Biological target: SPIB (Homo sapiens, UniProt Q01892 1-262)
# Assay: as above
# Conditions: protein: recombinant; tags: N-terminal GST; dsDNA, one strand shown
# Summary of the method: as §1
# Chain of SPIB (Q01892 whole entry): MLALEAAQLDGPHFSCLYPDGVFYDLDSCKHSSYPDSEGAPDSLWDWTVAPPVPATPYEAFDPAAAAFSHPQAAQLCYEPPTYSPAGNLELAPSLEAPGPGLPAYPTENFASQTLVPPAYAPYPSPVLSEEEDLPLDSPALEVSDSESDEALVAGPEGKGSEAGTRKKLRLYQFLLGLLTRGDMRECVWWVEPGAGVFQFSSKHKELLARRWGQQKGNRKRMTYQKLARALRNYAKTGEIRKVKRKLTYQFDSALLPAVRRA
row,Sequence,binding signal
1,GTCTCG,"1.43 fold enrichment (6-mer frequency, TF over GST control)"
2,CGTATA,"1.25 fold enrichment (6-mer frequency, TF over GST control)"
3,GAATGT,"1.12 fold enrichment (6-mer frequency, TF over GST control)"
4,TCAAAC,"1.16 fold enrichment (6-mer frequency, TF over GST control)"
5,TTACGG,"1.38 fold enrichment (6-mer frequency, TF over GST control)"
6,CTCACG,"1.32 fold enrichment (6-mer frequency, TF over GST control)"
7,TCCTAT,"1.6 fold enrichment (6-mer frequency, TF over GST control)"
8,ATGCTC,"1.35 fold enrichment (6-mer frequency, TF over GST control)"
9,TCCGAA,"1.44 fold enrichment (6-mer frequency, TF over GST control)"
10,ATTTGA,"1.36 fold enrichment (6-mer frequency, TF over GST control)"
11,CTGCAT,"1.65 fold enrichment (6-mer frequency, TF over GST control)"
12,ACGTAT,"1.19 fold enrichment (6-mer frequency, TF over GST control)"
13,GGCTCT,"1.26 fold enrichment (6-mer frequency, TF over GST control)"
14,GCCTAA,"1.23 fold enrichment (6-mer frequency, TF over GST control)"
15,CGATTG,"1.19 fold enrichment (6-mer frequency, TF over GST control)"
16,TTACAT,"1.3 fold enrichment (6-mer frequency, TF over GST control)"
17,TAAATT,"1.3 fold enrichment (6-mer frequency, TF over GST control)"
18,CCCTCG,"1.34 fold enrichment (6-mer frequency, TF over GST control)"
19,TGCGCT,"1.31 fold enrichment (6-mer frequency, TF over GST control)"
20,CAAAAT,"1.18 fold enrichment (6-mer frequency, TF over GST control)"

row,Sequence,binding signal
1,TTAGCT,"1.19 fold enrichment (6-mer frequency, TF over GST control)"
2,TAACCT,"1.31 fold enrichment (6-mer frequency, TF over GST control)"
3,AACATA,"1.22 fold enrichment (6-mer frequency, TF over GST control)"
4,TACCTA,"1.22 fold enrichment (6-mer frequency, TF over GST control)"
5,ACTCAA,"1.23 fold enrichment (6-mer frequency, TF over GST control)"
6,AAAAAT,"1.43 fold enrichment (6-mer frequency, TF over GST control)"
7,CCAATT,"1.28 fold enrichment (6-mer frequency, TF over GST control)"
8,CCGATT,"1.4 fold enrichment (6-mer frequency, TF over GST control)"
9,ACCTCT,"1.24 fold enrichment (6-mer frequency, TF over GST control)"
10,AGCTCT,"1.04 fold enrichment (6-mer frequency, TF over GST control)"
11,TGTATG,"1.16 fold enrichment (6-mer frequency, TF over GST control)"
12,CAATCC,"1.2 fold enrichment (6-mer frequency, TF over GST control)"
13,AAGTAC,"1.57 fold enrichment (6-mer frequency, TF over GST control)"
14,TCAACC,"1.17 fold enrichment (6-mer frequency, TF over GST control)"
15,GATGAC,"1.45 fold enrichment (6-mer frequency, TF over GST control)"
16,ATTCGT,"1.27 fold enrichment (6-mer frequency, TF over GST control)"
17,ATGGCC,"1.39 fold enrichment (6-mer frequency, TF over GST control)"
18,GAAAAT,"1.18 fold enrichment (6-mer frequency, TF over GST control)"
19,TTACAC,"1.21 fold enrichment (6-mer frequency, TF over GST control)"

# Biological target: T1, ELK3 (Homo sapiens, UniProt P41970 1-407)
# T1 sequence: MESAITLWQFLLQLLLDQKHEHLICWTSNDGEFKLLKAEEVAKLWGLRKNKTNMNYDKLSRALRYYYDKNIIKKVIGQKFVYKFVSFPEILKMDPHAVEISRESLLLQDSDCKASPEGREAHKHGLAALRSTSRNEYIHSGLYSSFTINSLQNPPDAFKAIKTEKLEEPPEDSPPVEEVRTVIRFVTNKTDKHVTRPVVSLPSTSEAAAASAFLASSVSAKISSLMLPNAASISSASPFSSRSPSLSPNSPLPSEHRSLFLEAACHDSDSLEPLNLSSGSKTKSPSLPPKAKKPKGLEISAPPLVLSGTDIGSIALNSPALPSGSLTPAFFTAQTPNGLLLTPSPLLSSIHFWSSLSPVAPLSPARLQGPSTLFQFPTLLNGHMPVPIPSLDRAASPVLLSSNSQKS
# Assay: as above
# Conditions: protein: recombinant; tags: N-terminal GST; dsDNA, one strand shown
# Summary of the method: as §1
row,Sequence,binding signal
1,GTCTCG,"1.37 fold enrichment (6-mer frequency, TF over GST control)"
2,CGTATA,"1.16 fold enrichment (6-mer frequency, TF over GST control)"
3,GAATGT,"1.06 fold enrichment (6-mer frequency, TF over GST control)"
4,TCAAAC,"1.2 fold enrichment (6-mer frequency, TF over GST control)"
5,TTACGG,"1.48 fold enrichment (6-mer frequency, TF over GST control)"
6,CTCACG,"1.41 fold enrichment (6-mer frequency, TF over GST control)"
7,TCCTAT,"1.47 fold enrichment (6-mer frequency, TF over GST control)"
8,ATGCTC,"1.27 fold enrichment (6-mer frequency, TF over GST control)"
9,TCCGAA,"1.18 fold enrichment (6-mer frequency, TF over GST control)"
10,ATTTGA,"1.05 fold enrichment (6-mer frequency, TF over GST control)"
11,CTGCAT,"1.39 fold enrichment (6-mer frequency, TF over GST control)"
12,ACGTAT,"1.42 fold enrichment (6-mer frequency, TF over GST control)"
13,GGCTCT,"1.42 fold enrichment (6-mer frequency, TF over GST control)"
14,GCCTAA,"1.19 fold enrichment (6-mer frequency, TF over GST control)"
15,CGATTG,"1.24 fold enrichment (6-mer frequency, TF over GST control)"
16,TTACAT,"1.36 fold enrichment (6-mer frequency, TF over GST control)"
17,TAAATT,"1.31 fold enrichment (6-mer frequency, TF over GST control)"
18,CCCTCG,"1.15 fold enrichment (6-mer frequency, TF over GST control)"
19,TGCGCT,"1.25 fold enrichment (6-mer frequency, TF over GST control)"
20,CAAAAT,"1.21 fold enrichment (6-mer frequency, TF over GST control)"

row,Sequence,binding signal
1,TTAGCT,"1.18 fold enrichment (6-mer frequency, TF over GST control)"
2,TAACCT,"1.43 fold enrichment (6-mer frequency, TF over GST control)"
3,AACATA,"1.25 fold enrichment (6-mer frequency, TF over GST control)"
4,TACCTA,"1.23 fold enrichment (6-mer frequency, TF over GST control)"
5,ACTCAA,"1.31 fold enrichment (6-mer frequency, TF over GST control)"
6,AAAAAT,"1.39 fold enrichment (6-mer frequency, TF over GST control)"
7,CCAATT,"1.18 fold enrichment (6-mer frequency, TF over GST control)"
8,CCGATT,"1.29 fold enrichment (6-mer frequency, TF over GST control)"
9,ACCTCT,"1.36 fold enrichment (6-mer frequency, TF over GST control)"
10,AGCTCT,"1.15 fold enrichment (6-mer frequency, TF over GST control)"
11,TGTATG,"1.22 fold enrichment (6-mer frequency, TF over GST control)"
12,CAATCC,"1.08 fold enrichment (6-mer frequency, TF over GST control)"
13,AAGTAC,"1.73 fold enrichment (6-mer frequency, TF over GST control)"
14,TCAACC,"1.32 fold enrichment (6-mer frequency, TF over GST control)"
15,GATGAC,"1.45 fold enrichment (6-mer frequency, TF over GST control)"
16,ATTCGT,"1.08 fold enrichment (6-mer frequency, TF over GST control)"
17,ATGGCC,"1.24 fold enrichment (6-mer frequency, TF over GST control)"
18,GAAAAT,"1.04 fold enrichment (6-mer frequency, TF over GST control)"
19,TTACAC,"1.31 fold enrichment (6-mer frequency, TF over GST control)"
